In the supplement of paper PMC3545927:
The list shows a part of the results. The true hit rate is not given.

B1: HC422 (peptide)
chain: CAGAPTYSWGAGNASASA
B2: HC2468 (peptide)
chain: CAWTPCSAHLAGNASASA
B3: HC1737 (peptide)
chain: CAMEECSSHLAGNASASA
B4: HC2520 (peptide)
chain: CASTCCSAHLAGNASASA
B5: FS-2375 (peptide)
chain: CARRRRNVHDAGNASASA
B6: FS-3167 (peptide)
chain: CARRRRLLQQAGNASASA
B7: FS-2077 (peptide)
chain: CARRRREYWQAGNASASA
B8: FS-2452 (peptide)
chain: CARRRREAPKAGNASASA
B9: FS-2127 (peptide)
chain: CARACRLVHDAGNASASA
B10: FS-1482 (peptide)
chain: CARRRRFSRTAGNASASA
B11: HC267 (peptide)
chain: CAVYEAADAIAGNASASA
B12: HC1477 (peptide)
chain: CATPMGFSYDAGNASASA
B13: FS-1566 (peptide)
chain: CARRRRFERAAGNASASA
B14: FS-2373 (peptide)
chain: CARRRREGGAAGNASASA
B15: FS-197 (peptide)
chain: CASSVRPAREAGNASASA
B16: FS-1210 (peptide)
chain: CAHPLRPAREAGNASASA
B17: HC2043 (peptide)
chain: CAVVCCSASYAGNASASA
B18: FS-278 (peptide)
chain: CANPARVCRDAGNASASA
B19: FS-926 (peptide)
chain: CAELGRPARDAGNASASA
B20: FS-1000 (peptide)
chain: CAGLRRQKRDAGNASASA
B21: FS-2391 (peptide)
chain: CALEKRSVGCAGNASASA
B22: HC1082 (peptide)
chain: CAGLGKVLIDAGNASASA
B23: HC642 (peptide)
chain: CAGLRDLAVAAGNASASA
B24: FS-946 (peptide)
chain: CANPARDDRSAGNASASA
B25: FS-1639 (peptide)
chain: CALEKRQKRDAGNASASA
B26: FS-463 (peptide)
chain: CAMSARRARDAGNASASA
B27: HC1908 (peptide)
chain: CATTPCSGWWAGNASASA
B28: HC1776 (peptide)
chain: CAMEECSQHGAGNASASA
B29: HC2377 (peptide)
chain: CAEVPCHSPSAGNASASA
B30: HC2347 (peptide)
chain: CAEVFCHRPSAGNASASA
B31: FS-1048 (peptide)
chain: CAPKRRQKRDAGNASASA
B32: FS-1150 (peptide)
chain: CAQHSVRKRDAGNASASA
B33: FS-440 (peptide)
chain: CAHLQRQKRDAGNASASA
B34: FS-1214 (peptide)
chain: CAILRRHKRDAGNASASA
B35: HC1111 (peptide)
chain: CAILRRHVGPAGNASASA
B36: FS-336 (peptide)
chain: CAHWSVTKRDAGNASASA
B37: HC2061 (peptide)
chain: CAVVCCSNSYAGNASASA
B38: HC2305 (peptide)
chain: CALVPCHRPSAGNASASA
B39: HC2124 (peptide)
chain: CAEIVVCCSMAGNASASA
B40: HC1491 (peptide)
chain: CAQCCDLDPQAGNASASA
B41: HC1760 (peptide)
chain: CAMEECSQCLAGNASASA
B42: HC126 (peptide)
chain: CAEVVFSTWVAGNASASA
B43: HC1344 (peptide)
chain: CATSSEPAPSAGNASASA
B44: FS-571 (peptide)
chain: CATSSRNARNAGNASASA
B45: FS-1092 (peptide)
chain: CATHRRQKRDAGNASASA
B46: FS-930 (peptide)
chain: CAGLRRRKRDAGNASASA
B47: FS-1422 (peptide)
chain: CATDSRTNRDAGNASASA
B48: FS-542 (peptide)
chain: CAISPRQKRDAGNASASA

Biological target: furin, P09958
Sequence (P09958 whole entry): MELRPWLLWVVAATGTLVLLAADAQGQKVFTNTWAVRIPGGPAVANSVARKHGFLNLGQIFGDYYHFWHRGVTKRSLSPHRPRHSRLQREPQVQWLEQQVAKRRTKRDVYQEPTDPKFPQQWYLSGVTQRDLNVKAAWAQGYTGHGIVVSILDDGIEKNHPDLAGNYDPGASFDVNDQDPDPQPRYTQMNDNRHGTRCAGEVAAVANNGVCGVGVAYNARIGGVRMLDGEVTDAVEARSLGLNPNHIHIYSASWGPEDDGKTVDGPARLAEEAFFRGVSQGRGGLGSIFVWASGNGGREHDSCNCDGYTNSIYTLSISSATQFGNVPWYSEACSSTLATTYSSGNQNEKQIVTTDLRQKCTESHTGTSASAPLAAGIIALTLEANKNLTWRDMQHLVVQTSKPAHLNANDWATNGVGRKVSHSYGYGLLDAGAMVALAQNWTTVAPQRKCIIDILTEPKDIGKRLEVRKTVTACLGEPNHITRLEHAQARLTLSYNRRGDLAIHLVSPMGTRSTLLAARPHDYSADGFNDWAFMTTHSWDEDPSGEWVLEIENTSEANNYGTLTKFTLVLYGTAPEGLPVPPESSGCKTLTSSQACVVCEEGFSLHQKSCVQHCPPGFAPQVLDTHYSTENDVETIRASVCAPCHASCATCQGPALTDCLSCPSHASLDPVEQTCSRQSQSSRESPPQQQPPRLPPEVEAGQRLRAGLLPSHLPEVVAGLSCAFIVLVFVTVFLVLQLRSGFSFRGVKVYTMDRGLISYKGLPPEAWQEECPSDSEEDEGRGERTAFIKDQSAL
Test: furin cleavage Z-score vs untreated control; higher = more cleavage, active = 3.5 or more, inactive = 1 or less, 8 variable residues between constant flanks
Method in brief: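 Purified furin digested bead-held 8-mer peptide–cDNA fusions at 1:10 enzyme:substrate in 0.01 ml of 50 mM HEPES pH 7.5 with CaCl2 and NaCl for 7.5, 15 or 30 min. The cleavage Z-score compares sequencing counts of released DNA with furin-free reactions on a log scale, with lowess adjustment and median absolute deviation scaling.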

Sequence | furin cleavage Z-score (7.5 min) | furin cleavage Z-score (15 min) | furin cleavage Z-score (30 min)
B1 | -0.832 (inactive) | -0.574 (inactive) | -0.69 (inactive)
B2 | -0.238 (inactive) | 0.336 (inactive) | -1.23 (inactive)
B3 | -0.244 (inactive) | 0.0684 (inactive) | 0.567 (inactive)
B4 | -0.141 (inactive) | 0.556 (inactive) | -0.184 (inactive)
B5 | 4.94 (active) | 5.47 (active) | 4.66 (active)
B6 | -0.397 (inactive) | -0.514 (inactive) | -0.168 (inactive)
B7 | 1.57 | 2.17 | 5.41 (active)
B8 | 10.9 (active) | 12.3 (active) | 8.72 (active)
B9 | -0.975 (inactive) | -0.538 (inactive) | -0.874 (inactive)
B10 | 12.1 (active) | 11.9 (active) | 9.62 (active)
B11 | -0.0143 (inactive) | -0.395 (inactive) | -0.118 (inactive)
B12 | -1.01 (inactive) | -0.454 (inactive) | -1.57 (inactive)
B13 | 10.7 (active) | 10.7 (active) | 8.07 (active)
B14 | -0.0204 (inactive) | 0.649 (inactive) | 0.0983 (inactive)
B15 | 5.98 (active) | 7.51 (active) | 5.17 (active)
B16 | 5.83 (active) | 7.36 (active) | 6.09 (active)
B17 | 0.0516 (inactive) | 0.0797 (inactive) | 0.0526 (inactive)
B18 | 6.13 (active) | 5.66 (active) | 4.1 (active)
B19 | 0.0348 (inactive) | -0.0349 (inactive) | -0.833 (inactive)
B20 | 12.6 (active) | 12.8 (active) | 9.7 (active)
B21 | -0.325 (inactive) | -2.06 (inactive) | -0.0695 (inactive)
B22 | -0.199 (inactive) | -0.846 (inactive) | -0.271 (inactive)
B23 | 1.12 | -0.299 (inactive) | -1.6 (inactive)
B24 | 1.25 | 0.0847 (inactive) | -1.86 (inactive)

Sequence | furin cleavage Z-score (7.5 min) | furin cleavage Z-score (15 min) | furin cleavage Z-score (30 min)
B25 | 14.8 (active) | 13.5 (active) | 11.4 (active)
B26 | 9.65 (active) | 10.9 (active) | 7.88 (active)
B27 | -0.371 (inactive) | -1.44 (inactive) | 0.0983 (inactive)
B28 | -0.484 (inactive) | 0.542 (inactive) | -0.44 (inactive)
B29 | -0.25 (inactive) | -0.38 (inactive) | 1.09
B30 | -0.391 (inactive) | -1 (inactive) | 0.51 (inactive)
B31 | 13.5 (active) | 14.7 (active) | 10 (active)
B32 | 11.7 (active) | 12.2 (active) | 10.4 (active)
B33 | 6.68 (active) | 7.1 (active) | 5.53 (active)
B34 | 10.7 (active) | 10.2 (active) | 7.94 (active)
B35 | 0.0974 (inactive) | -0.838 (inactive) | 0.671 (inactive)
B36 | 0.168 (inactive) | 0.304 (inactive) | 0.862 (inactive)
B37 | 0.77 (inactive) | -0.0199 (inactive) | 0.92 (inactive)
B38 | 0.746 (inactive) | 0.178 (inactive) | 0.32 (inactive)
B39 | 0.157 (inactive) | -0.897 (inactive) | 0.583 (inactive)
B40 | 0.144 (inactive) | 0.912 (inactive) | -0.252 (inactive)
B41 | -0.273 (inactive) | -0.494 (inactive) | 0.638 (inactive)
B42 | 1.73 | -1.1 (inactive) | -0.791 (inactive)
B43 | -0.191 (inactive) | -1.38 (inactive) | -0.0397 (inactive)
B44 | 3.05 | 4.2 (active) | 5.2 (active)
B45 | 3.98 (active) | 2.56 | 2.3
B46 | 12.2 (active) | 10.2 (active) | 8.8 (active)
B47 | -1.07 (inactive) | -0.239 (inactive) | 1.78
B48 | 12.4 (active) | 12.3 (active) | 9.21 (active)
